This is an account of results in paper PMC7819943, “Rice protein-binding microarrays: a tool to detect cis-acting elements near promoter regions in rice”.

In all, about 39,000 sequences were measured (“fluorescence intensity (a.u.)”: median about 4,300, highest 2% from about 39,000 on). For the sample, the highest values were picked, then their nearest neighbours and some sequences at random.

The assay concerns the target T1, OsSMF1 (Oryza sativa, UniProt Q6ZLB0 1-436).
T1 sequence: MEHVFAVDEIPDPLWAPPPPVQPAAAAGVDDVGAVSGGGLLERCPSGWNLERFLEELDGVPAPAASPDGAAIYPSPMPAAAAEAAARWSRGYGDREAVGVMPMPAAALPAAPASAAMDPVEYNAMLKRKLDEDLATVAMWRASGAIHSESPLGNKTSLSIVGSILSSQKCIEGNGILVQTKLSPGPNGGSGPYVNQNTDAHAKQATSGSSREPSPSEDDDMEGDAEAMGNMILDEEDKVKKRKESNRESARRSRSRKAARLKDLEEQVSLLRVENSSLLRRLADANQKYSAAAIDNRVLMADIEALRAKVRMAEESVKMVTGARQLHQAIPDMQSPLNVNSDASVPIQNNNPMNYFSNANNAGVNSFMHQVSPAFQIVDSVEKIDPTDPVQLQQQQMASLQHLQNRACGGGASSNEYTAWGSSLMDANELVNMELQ
The experiment in a line: protein-binding microarray (RPBM); PBS, 2% BSA, 51.3 ng/ul salmon testes DNA, 50 uM zinc acetate, 200 nM TF, 25 C, 1 h; high values mean tight binding. Conditions: protein: recombinant; tags: N-terminal polyhistidine and DsRed monomer fusion (pET32a); chain copies: 2; label: CyDye5-dUTP incorporated in the synthesized complementary strand; 3' TTTTT single-stranded linker to array surface; dsDNA, one strand shown. The procedure, abridged:
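The binding signal is fluorescence intensity per array feature (arbitrary units). Readings came from an Axon 4000B scanner after a washed, 2% BSA-blocked, double-stranded custom Agilent array had been incubated for 1 h at 25 °C with 200 nM protein and 50 µM zinc acetate. The protein was a Ni–NTA-purified transcription factor fused N-terminally to polyhistidine and DsRed, expressed in E. coli BL21-CodonPlus.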
Consider “CCAGTAATCCTCCTCCTGCTGCCTCAGCTCCTCTTCTGTACGGAGTCACCTAGTGCAG”, for which the binding signal was 50800 fluorescence intensity (a.u.).

Regarding “CTTGCATTCCTTTTCTTCTCCTGAACTATATAAACACACTCGGAGTCACCTAGTGCAG”, the binding signal is 3290 fluorescence intensity (a.u.). Then “TGCGGACTACGTCAAGCTGACGTCATCTCCGACCCGACCTCGGAGTCACCTAGTGCAG”, with 54000 fluorescence intensity (a.u.); and “CTCTCACCATGCAAGATTTCCTTAGATTTGAGTTGAGTCACGGAGTCACCTAGTGCAG”, with 3150 fluorescence intensity (a.u.). Then “TCAATCTGGCGGGGTTTATTTGTGACCCTCGATCGGTCAACGGAGTCACCTAGTGCAG”, with 4060 fluorescence intensity (a.u.). Then “ACCCAAAGCCACCCGCAACAACCGACGACGACGACGACCGCGGAGTCACCTAGTGCAG”, with 24100 fluorescence intensity (a.u.).

For the sequence “TCAGGATGACTCGAAGTCGAATCCGCGTAATACGCTGGCGCGGAGTCACCTAGTGCAG”, the binding signal was 3370 fluorescence intensity (a.u.). Then “CGGCTTACGGCCGCCTGTCGGGGAAGATGACTCCCTCTTCCGGAGTCACCTAGTGCAG”, with 5050 fluorescence intensity (a.u.).

In the case of “GCCATCCAACTATTTTCATGGATCAACATCATAGTAGTATCGGAGTCACCTAGTGCAG”, the binding signal is 3140 fluorescence intensity (a.u.). Then “ACCTGCCCAACCCCAACCCCAACCCTCTCCTCTCCGCCCACGGAGTCACCTAGTGCAG”, with 3710 fluorescence intensity (a.u.). For the sequence “GCCTTCTTCCTCGCCTGCGGCCGTCTCCGCCACCTCGACCCGGAGTCACCTAGTGCAG”, the binding signal was 4040 fluorescence intensity (a.u.). Then “AGCCCGGCCCACCACGGGGTTTCCCTCTTCTCTAGGCCCGCGGAGTCACCTAGTGCAG”, with 50600 fluorescence intensity (a.u.); and “TGTTTGTAAAGTAGAGCGTGCATGTGTGCGTTCTTAAGGTCGGAGTCACCTAGTGCAG”, with 3590 fluorescence intensity (a.u.). Then “GTGGAATATTTCTGATCATGGTTTGGGAATAAACGTTCTGCGGAGTCACCTAGTGCAG”, with 3310 fluorescence intensity (a.u.); and “TGCTTTCCTCCCTTTATTACTACATCATGCGCCTTCGTGACGGAGTCACCTAGTGCAG”, with 3370 fluorescence intensity (a.u.); and “GTTAGTGCCACGTGGCGCCTTCCCATTCGACCGCCGCCCGCGGAGTCACCTAGTGCAG”, with 42100 fluorescence intensity (a.u.). Then “CCGCCCCACGCGGCGCCACCACACCACCGCGCGCGTCGCTCGGAGTCACCTAGTGCAG”, with 5900 fluorescence intensity (a.u.); and “ATCTTGCCGAAGTTGTTGGTGACGAAGTCGAGGCTGCCGACGGAGTCACCTAGTGCAG”, with 3180 fluorescence intensity (a.u.); and “CATATCCTCAAGTAGAATTCAAATCCAGTCACATTGCCACCGGAGTCACCTAGTGCAG”, with 4130 fluorescence intensity (a.u.). In the case of “TTAGTGTCTGCATTGGATATGAGTCACGGGTTCTTGGTTACGGAGTCACCTAGTGCAG”, the binding signal was 12600 fluorescence intensity (a.u.). Then “AAATACATCCAAGAACACAATATATTCCAATATTTTGTCACGGAGTCACCTAGTGCAG”, with 34500 fluorescence intensity (a.u.); and “TATTCTGATTGGAACTTATGAGTCTTGAATTCTTGATTCTCGGAGTCACCTAGTGCAG”, with 29700 fluorescence intensity (a.u.); and “CACGCCGCCGCCCGTCGCGAGCTCCACGTCGAGCAGCAGCCGGAGTCACCTAGTGCAG”, with 4920 fluorescence intensity (a.u.). Then “ACACGTGGGTCCACGTAGGCGACACGTCAATGCCACGTCACGGAGTCACCTAGTGCAG”, with 55900 fluorescence intensity (a.u.). Then “TCACTTCTCTCCTCCACATGTGCATACAACTGACTTATAACGGAGTCACCTAGTGCAG”, with 4660 fluorescence intensity (a.u.).

For the sequence “TATGACATCGGCTCAAAGATAAATGATATGTCATCGGCATCGGAGTCACCTAGTGCAG”, the binding signal was 3540 fluorescence intensity (a.u.). Take “CCTCTCGTGGCATCGCATCGCATCGTGTCCTCTGCGACTGCGGAGTCACCTAGTGCAG”: the binding signal is 3630 fluorescence intensity (a.u.).

Turning to “TTTATCAAATATTTTGTTCCAAAGCTTACATAAGCATATGCGGAGTCACCTAGTGCAG”, the binding signal was 3320 fluorescence intensity (a.u.). Then “TACTAGTGTGGACATGTTCCCCTTTTCAGGAAGATGGCAGCGGAGTCACCTAGTGCAG”, with 40300 fluorescence intensity (a.u.). Then “ATTTGCGCTGATATATTATCTAACGTGACACGATTAATCCCGGAGTCACCTAGTGCAG”, with 6030 fluorescence intensity (a.u.); and “ATATTCGTCTCTATCGCTTAAGGCGGTTAGTTGCGTGTCACGGAGTCACCTAGTGCAG”, with 3930 fluorescence intensity (a.u.). In the case of “GGGGCCACATCGTCAGTGAAACGGACGGGTATAGGGTTAGCGGAGTCACCTAGTGCAG”, the binding signal is 3270 fluorescence intensity (a.u.). For the sequence “GCCTCTCCTTGCTTGCGTGCTCACTGTCGCTGACTGCTCTCGGAGTCACCTAGTGCAG”, the binding signal was 4650 fluorescence intensity (a.u.). Then “TGACAGCCACAAGTATGATGTGATAAAGTGTGGCTATAAACGGAGTCACCTAGTGCAG”, with 65500 fluorescence intensity (a.u.); and “TCCTGTCCTTCTTTCTCTTCAAGTCCTTCCTCTTCACTCCCGGAGTCACCTAGTGCAG”, with 65500 fluorescence intensity (a.u.). Consider “TAGGATTCAGCTCCTTCCTATTAGGGGTTCACCCGCGAGTCGGAGTCACCTAGTGCAG”, for which the binding signal was 13800 fluorescence intensity (a.u.). Then “ATACAGTAAATATTTGCTAATGACGGATTAATTAGGCTTACGGAGTCACCTAGTGCAG”, with 3790 fluorescence intensity (a.u.); and “TAGTCCTCCTTGGCTACGGTGTCATAGATCGAGGCCTCCGCGGAGTCACCTAGTGCAG”, with 50200 fluorescence intensity (a.u.); and “GGTTGAAGTTAATACGTGCCAAATCTATAACTTTATTCCGCGGAGTCACCTAGTGCAG”, with 3300 fluorescence intensity (a.u.). Then “CACTCTCCTCCTACACTGCATGCTGCTGCTGACGTGGCTCCGGAGTCACCTAGTGCAG”, with 24900 fluorescence intensity (a.u.); and “AAATAAATAGGGAATTTAACCTTGCCACGTCACCGATCCGCGGAGTCACCTAGTGCAG”, with 48100 fluorescence intensity (a.u.); and “CGGCCGCGTCAGGGAGGACGCCGCGCGGCACTACTTCCGGCGGAGTCACCTAGTGCAG”, with 3870 fluorescence intensity (a.u.).
